Reference: PubChem BioAssay AID598 (SRMLSC, 2007)
About 5,100 (6%) of roughly 85,000 compounds were called active.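 How the source made its calls: active means viability at or below 40%; inactive means viability above 40%.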 What follows is part of a selection rich in actives, with near analogues and random picks from the rest.

Experiment: proliferation blockers of H69AR lung cancer cells, primary screen, cell-based, human, 86K library (AID 598);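 further: multidrug resistant small cell line overexpressing MRP-1 efflux transporter; 100% = mean luminescence of untreated control wells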
Conditions: H69AR lung tumor viability, ATP luminescence, 72 h; at 10 µM; stronger effect = lower value

SMILES | viability
CC(=O)c1c(O)n(C2CCCCCC2)c(=O)[nH]c1=O | 88.7% (inactive)
CCN(N=Nc1nonc1OC)c1nonc1OC | 95.7% (inactive)
COc1ccc(CCn2c(O)c(C=NCCCn3ccnc3)c(=O)[nH]c2=O)cc1OC | 87.2% (inactive)
CCOC(=O)c1c(N)n(CCN2CCOCC2)c2nc3ccccc3nc12 | 92.9% (inactive)
Cn1c(O)c(C=NCCN2CCNCC2)c(=O)n(C)c1=O | 93.2% (inactive)
CCCCCn1c(=O)c(C(=O)NCc2ccccn2)c(O)c2ccccc21 | 20.3% (active)
CCCCn1c(O)c(C(CC)=NCc2ccco2)c(=O)[nH]c1=O | 76.8% (inactive)
CCC(=NCCc1ccccc1)c1c(O)n(C2CCCCC2)c(=O)[nH]c1=O | 25.3% (active)
COc1cc(Cn2c(N)c(C(=O)NCc3ccco3)c3nc4ccccc4nc32)cc(OC)c1OC | 9.48% (active)
CCOC(=O)c1c(N)n(Cc2ccccc2)c2nc3ccccc3nc12 | 74.2% (inactive)
CCC(=NCc1ccco1)c1c(O)n(Cc2ccccc2)c(=O)[nH]c1=O | 71.1% (inactive)
O=C(CCCn1c(=O)[nH]c2cc(Cl)ccc2c1=O)N1CCC2(CC1)OCCO2 | 82.2% (inactive)
c1cc2c(cc1CCNC1CCCCCC1)OCO2 | 73.7% (inactive)
COc1ccc(-c2nc(CS(=O)CC(=O)N3CCC4(CC3)OCCO4)c(C)o2)cc1 (stereo not given) | 92.7% (inactive)
COc1ccc(CN2CCN(c3ccccc3F)CC2)c(OC)c1 | 78.7% (inactive)
CCOc1ccc(CN(CCCl)CCCl)cc1C(=O)OC | 54.1% (inactive)
CC(=O)c1c(C)n(C(C)C)c2ccc(O)cc12 | 98.6% (inactive)
Cc1ccc(N(C)C(=O)Oc2cccc3ccc(C)nc23)cc1 | 90% (inactive)
CN(C)C(=O)NC(O)C(Cl)(Cl)Cl (stereo not given) | 103% (inactive)
Cc1ccc(Cn2c(C)c3cnn(CC(=O)N4CCC5(CC4)OCCO5)c(=O)c3c2C)cc1 | 37.9% (active)
